From PubChem BioAssay (Tox21) come the findings set out here.

A short description of assay [1]: qHTS assay to identify small molecule antagonists of the estrogen receptor alpha (ER-alpha) signaling pathway using the BG1 cell line in the presence of 0.1 nM 17-beta-estradiol - cell viability counter screen (AID 1259241). Note: nearly all actives have a fitted effect of over 40% in size. The essentials: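 Measures cytotoxicity alongside the ER-alpha antagonist readout: VM7Luc4E2 cells, charcoal-stripped serum, 0.1 nM 17beta-estradiol final, 22 hr compound incubation at 37C, CellTiter-Fluor fluorescence.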

Assay [2] in a line: qHTS assay to identify small molecule antagonists of the androgen receptor (AR) signaling pathway using the MDA cell line in the presence of 0.5 nM R1881 - cell viability counter screen (AID 1259242). Note: nearly all actives have a fitted effect of over 45% in size. The essentials: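 Steps: plate MDA-kb2 cells, rest 5 hr at 37C without CO2; pin in compounds in DMSO; add R1881 to 0.5 nM final; incubate 16 hr; add CellTiter-Fluor, 30 min; read fluorescence.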
(In general: In qHTS, concentration-response curves come from the screen itself.)

The target in assay [3] is Estrogen receptor (Homo sapiens) (UniProt P03372). The assay can be described thus: qHTS assay to identify small molecule antagonists of the estrogen receptor alpha (ER-alpha) signaling pathway using the BG1 cell line in the presence of 0.1 nM 17-beta-estradiol (AID 1259244). Note: nearly all actives have a fitted effect of over 50% in size. In short, it runs like this:
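Antagonist mode: compounds in DMSO are pinned onto VM7Luc4E2 reporter cells, 0.1 nM final 17beta-estradiol is added, and after 22 h at 37C luciferase luminescence is measured with ONE-Glo.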

Assay [4] in a line: qHTS assay to identify small molecule HDAC inhibitors (AID 1259364).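 Note: wild-type HCT-116 cells with endogenous class I/II HDAC activity; top concentration of the series differs between compounds; nearly all actives have a fitted effect of over 45% in size.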 In short, it runs like this: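 Cells (HCT-116, wild type) are seeded at 1,500 per well, incubated overnight, treated with compound in DMSO for 2 hr, then developed with HDAC-Glo I/II reagent for 30 min at room temperature.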
A short description of assay [5]: qHTS assay to identify small molecule HDAC inhibitors - cell viability counter screen (AID 1259365). Note: series mostly up to about 92 µM; nearly all actives have a fitted effect of over 50% in size. The essentials: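 Following a 2hr exposure of overnight-plated wild-type HCT-116 cells to DMSO-delivered compounds, CellTiter-Glo was added and luminescence recorded after 30min at room temperature.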
A short description of assay [6]: qHTS assay to identify small molecule agonists of the sonic hedgehog signaling (Shh) pathway - cell viability counter screen (AID 1259366). Note: nearly all actives have a fitted effect of over 50% in size. Note: potency is the fitted concentration of half-maximal effect. The essentials: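 After a 4hr attachment at 37C, NIH/3T3 cells bearing an integrated Gli1-driven luciferase reporter were dosed with compounds. Treatment lasted 24hr, with the final hour including CellTiter-Fluor for a fluorescence viability measurement.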

A short description of assay [7]: qHTS assay to identify small molecule antagonists of the sonic hedgehog signaling (Shh) pathway - cell viability counter screen (AID 1259367). Note: nearly all actives have a fitted effect of over 55% in size. Note: potency is the fitted concentration of half-maximal effect. In short, it runs like this:
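CellTiter-Fluor signal in conditioned medium-stimulated 3T3 Gli1-Luc cells, 23 hr compound exposure, 37C.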

A short description of assay [8]: qHTS assay to identify small molecule agonists of the sonic hedgehog signaling (Shh) pathway (AID 1259368; calls by dose curve;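 note: NIH/3T3-derived 3T3Gli1-Luc cells carrying a stable Gli1-driven firefly luciferase reporter; series mostly up to about 92 µM; nearly all actives have a fitted effect of over 15% in size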). In short, it runs like this: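 Cells of a mouse NIH/3T3 clone stably expressing luciferase under the Gli1 transcriptional response element are exposed to test chemicals for 24 hr at 37 C. Pathway activation is detected as a rise in luminescence.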
The nature of assay [9]: qHTS assay to identify small molecule antagonists of the sonic hedgehog signaling (Shh) pathway (AID 1259369; calls by dose curve; note: nearly all actives have a fitted effect of over 45% in size; note: potency is the fitted concentration of half-maximal effect). In short, it runs like this:
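Cells are plated and held 4hr at 37 C, compounds (DMSO) are pinned in, conditioned medium is added to stimulate the pathway, and after 24hr luciferase reagent is added for 30min before luminescence is read.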

Assay [10] in a line: qHTS assay to identify small molecule agonists of the androgen receptor (AR) signaling pathway in the presence of an antagonist - cell viability counter screen (AID 1259379).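 Note: MDA-kb2 human breast cancer cells carrying an MMTV luciferase reporter; series mostly up to about 92 µM; nearly all actives have a fitted effect of over 25% in size.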 The essentials:
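Cytotoxicity is assessed by CellTiter-Fluor in MDA-kb2 cells carrying an MMTV-driven luciferase reporter. Cells receive 3.0uM nilutamide plus compounds at 15 concentrations and incubate 16 hr at 37C without CO2 before fluorescence reading.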

Assay [11] is described as follows: qHTS assay to identify small molecule antagonists of the estrogen receptor beta (ER-beta) signaling pathway - cell viability counter screen (AID 1259382).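 Note: HEK293T cells carrying ER-beta-UAS-bla reporter stimulated with estradiol; series mostly up to about 92 µM; nearly all actives have a fitted effect of over 55% in size.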 The essentials:
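Cytotoxicity counter screen multiplexed with the beta-lactamase antagonist assay: GripTite HEK293T ER-beta-bla cells were treated 16 hr with test chemicals in the presence of 1nM 17-beta-estradiol, and viability was measured by CellTiter-Glo.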

Assay [12] deals with Estrogen receptor (Homo sapiens) (UniProt P03372). Nature of the assay: qHTS assay to identify small molecule agonists of the estrogen receptor alpha (ER-alpha) signaling pathway in the presence of an antagonist (AID 1259383; calls by dose curve; note: nearly all actives have a fitted effect of over 15% in size; note: potency is the fitted concentration of half-maximal effect; for activation: top concentration of the series differs between compounds). In short, it runs like this: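 Agonist-mode confirmation in the presence of the ER antagonist ICI-182,780 at 10.0nM final. Breast-derived VM7Luc4E2 reporter cells were exposed to compounds for 22hr, and ERE-driven luciferase was quantified by luminescence.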
Chain of Estrogen receptor (Homo sapiens) (P03372 whole entry, looked up): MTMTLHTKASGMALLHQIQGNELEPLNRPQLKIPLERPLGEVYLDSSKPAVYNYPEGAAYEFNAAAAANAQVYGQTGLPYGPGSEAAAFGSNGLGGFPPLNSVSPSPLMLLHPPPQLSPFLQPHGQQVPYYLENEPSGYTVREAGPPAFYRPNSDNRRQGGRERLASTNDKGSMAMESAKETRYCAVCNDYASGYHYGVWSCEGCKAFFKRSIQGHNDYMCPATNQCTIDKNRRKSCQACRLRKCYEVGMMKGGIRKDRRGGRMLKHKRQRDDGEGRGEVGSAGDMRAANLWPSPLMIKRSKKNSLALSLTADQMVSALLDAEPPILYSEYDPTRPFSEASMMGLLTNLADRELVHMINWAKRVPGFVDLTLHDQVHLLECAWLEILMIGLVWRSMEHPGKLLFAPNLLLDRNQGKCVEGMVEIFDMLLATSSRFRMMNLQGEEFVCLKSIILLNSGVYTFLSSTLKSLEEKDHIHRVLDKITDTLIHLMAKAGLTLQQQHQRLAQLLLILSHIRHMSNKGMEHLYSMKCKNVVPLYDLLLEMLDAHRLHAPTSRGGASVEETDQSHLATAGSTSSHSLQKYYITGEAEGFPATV

Assay [13] is described as follows: qHTS assay to identify small molecule agonists or antagonists of the thyroid stimulating hormone receptor (TSHR) signaling pathway - wild type cell line counter screen (AID 1259384; calls by dose curve). In short, it runs like this:
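Counter screen in untransfected Hek293: compounds (15-point titration, triplicate) plus phosphodiesterase inhibitor Ro20-1724 added after 18 h plating; 30 min RT. Intracellular cAMP via competitive d2/cryptate immunoassay, 1 h incubation.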

For assay [14], the target named is Thyrotropin receptor (Homo sapiens) (UniProt P16473). Nature of the assay: qHTS assay to identify small molecule antagonists of the thyroid stimulating hormone receptor (TSHR) signaling pathway (AID 1259385; calls by dose curve; note: nearly all actives have a fitted effect of over 20% in size). In short, it runs like this:
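Antagonist mode: compound-treated TSHR-expressing HEK293 cells were stimulated with 1.5 ng/mL TSH (final) in presence of Ro20-1724 for 30 min at RT. HTRF cAMP detection after 1 h; each compound tested at 15 concentrations, triplicate.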

The target of assay [15] is Estrogen receptor beta (Homo sapiens) (UniProt Q92731). Nature of the assay: qHTS assay to identify small molecule agonists of the estrogen receptor beta (ER-beta) signaling pathway (AID 1259377; active = well fitted activation curve with a large enough effect in the signal ratio in the repeat runs, not every such curve was filed as active; the % refers to the signal ratio; note: potency is the fitted concentration of half-maximal effect). The essentials: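 In HEK293T cells bearing a UAS-beta-lactamase reporter under ER-beta control, DMSO-delivered compounds were incubated for 16 hr at 37C. Activity was detected as fluorescence 2 hours after LiveBLAzer B/G FRET substrate addition.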
Chain of Estrogen receptor beta (Homo sapiens) (Q92731 whole entry, looked up): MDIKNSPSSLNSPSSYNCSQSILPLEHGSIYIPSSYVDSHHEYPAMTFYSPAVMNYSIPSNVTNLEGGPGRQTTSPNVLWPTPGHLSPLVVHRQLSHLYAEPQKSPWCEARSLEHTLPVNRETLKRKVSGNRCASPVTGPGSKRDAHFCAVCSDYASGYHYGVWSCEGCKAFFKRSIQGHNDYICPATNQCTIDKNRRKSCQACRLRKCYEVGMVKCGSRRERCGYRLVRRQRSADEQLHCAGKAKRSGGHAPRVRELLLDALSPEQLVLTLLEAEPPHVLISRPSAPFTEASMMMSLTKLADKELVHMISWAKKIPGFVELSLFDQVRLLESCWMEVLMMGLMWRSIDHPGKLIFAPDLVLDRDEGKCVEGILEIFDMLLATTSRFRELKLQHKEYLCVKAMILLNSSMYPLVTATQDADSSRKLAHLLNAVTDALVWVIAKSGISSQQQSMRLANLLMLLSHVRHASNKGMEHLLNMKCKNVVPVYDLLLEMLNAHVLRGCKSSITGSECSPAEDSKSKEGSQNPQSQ

Assay [16] has the same target. Nature of the assay: qHTS assay to identify small molecule antagonists of the estrogen receptor beta (ER-beta) signaling pathway (AID 1259378; active = well fitted inhibition curve with a large enough effect in the signal ratio in the repeat runs, not every such curve was filed as active; the % refers to the signal ratio; note: potency is the fitted concentration of half-maximal effect). In short, it runs like this: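 Antagonist mode: compounds added to beta-lactamase reporter HEK293T ER-beta-UAS cells stimulated with E2 (1nM final), 16 hr at 37C. LiveBLAzer B/G FRET substrate, 2 hours room temperature, fluorescence read-out.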

The nature of assay [17]: qHTS assay to identify small molecule agonists of the estrogen receptor beta (ER-beta) signaling pathway - cell viability counter screen (AID 1259380). Note: nearly all actives have a fitted effect of over 30% in size. Note: potency is the fitted concentration of half-maximal effect. In short, it runs like this:
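Cytotoxicity is measured in parallel with the reporter screen: after 16 hr compound exposure at 37C and a 2 hr LiveBLAzer step, CellTiter-Glo is added to the same ER-beta-UAS-bla HEK293T wells and luminescence read after 30 min.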

A short description of assay [18]: qHTS assay to identify small molecule phospholipidosis (PLD) inducers (AID 1259344; active = well fitted curve in the direction sought with a large enough effect; an effect the other way counts as inactive or inconclusive). In short, it runs like this: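 Accumulated phospholipid, stained red by LipidTOX during 24 h compound treatment of HepG2 cells at 37 C, is quantified from images as pit number and intensity, normalised per cell using Hoechst-stained nuclei.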

Values without a mark were called inactive. Inconclusive results are not listed. Active and inactive are the calls of the source. Unless noted, calls come from the whole dose curve; as a rule, active = well fitted curve in the direction sought with a large enough effect in the repeat runs; inconclusive = weak or mixed curves; inactive = no such curve, though single readings can be large; an effect the other way counts as inactive or inconclusive.

Chain of Thyrotropin receptor (Homo sapiens) (P16473 whole entry, looked up): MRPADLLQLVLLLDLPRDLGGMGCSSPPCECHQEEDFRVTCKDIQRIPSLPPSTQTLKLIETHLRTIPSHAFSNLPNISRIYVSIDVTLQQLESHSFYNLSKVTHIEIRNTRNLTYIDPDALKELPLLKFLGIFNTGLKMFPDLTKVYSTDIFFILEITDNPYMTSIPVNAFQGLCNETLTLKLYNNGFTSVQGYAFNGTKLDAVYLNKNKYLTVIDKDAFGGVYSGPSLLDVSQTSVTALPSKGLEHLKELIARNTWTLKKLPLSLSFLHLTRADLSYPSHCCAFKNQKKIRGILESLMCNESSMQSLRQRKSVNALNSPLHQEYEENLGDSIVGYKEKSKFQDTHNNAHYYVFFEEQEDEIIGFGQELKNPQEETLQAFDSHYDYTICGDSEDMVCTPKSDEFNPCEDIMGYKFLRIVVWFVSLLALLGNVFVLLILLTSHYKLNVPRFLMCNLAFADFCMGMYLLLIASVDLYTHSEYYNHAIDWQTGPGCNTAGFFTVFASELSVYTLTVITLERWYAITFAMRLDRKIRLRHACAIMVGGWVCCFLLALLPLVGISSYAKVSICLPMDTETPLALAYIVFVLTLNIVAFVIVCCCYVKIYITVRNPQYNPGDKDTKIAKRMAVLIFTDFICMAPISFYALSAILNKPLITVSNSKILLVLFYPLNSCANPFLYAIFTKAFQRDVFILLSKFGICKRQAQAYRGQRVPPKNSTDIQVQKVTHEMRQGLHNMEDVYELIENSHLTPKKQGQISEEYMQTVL

In the case of `C#CCOC(=O)[C@@H](C)Oc1ccc(Oc2ncc(Cl)cc2F)cc1`, the Potency result in [1], in [2], in assay [3], in [4], in assay [6] and in assay [7] was “inactive” throughout. Further, the Potency entry in [9], in [10], in assay [11], in [12], in assay [13] and in assay [14] was “inactive” throughout. In addition, the outcome in assay [5] and in assay [8] was inactive.

For `CCc1nn(C2CCCCC2)c2cc(C3(C#N)CCC(C(=O)O)CC3)ccc12` (configuration not stated), the Potency result in [1], in assay [2], in assay [3], in assay [4], in assay [9] and in assay [15] was “inactive” throughout. The Potency entry in assay [11], in assay [12], in assay [13] and in assay [14] was “inactive” throughout. Moreover, the outcome in assay [5] and in assay [8] was inactive. Besides, the Potency in assay [6] is 30.6 µM (active); in assay [7] it was 27.3 µM (active); in assay [16] it was 13.7 µM (active); in [17], 8.63 µM (active).

As for `Oc1ccc(Sc2ccc(O)cc2)cc1`, the Potency entry in [1], in [2], in [3], in [4], in [6] and in [7] was “inactive” in each case. For the same compound, the Potency result in assay [10], in assay [11] and in assay [13] was “inactive” in each case. The compound was called inactive in assay [5] and in assay [8]. The Potency was 20.3 µM (active) in assay [9], 6.42 µM (active) in assay [15] and 14.4 µM (active) in [12].

Take `CCCCOC(=O)c1ccccc1C(=O)OCC(CC)CCCC` (configuration not stated): the Potency entry in [1], in assay [2], in assay [3], in [4], in assay [6] and in assay [7] was “inactive” throughout. Besides, the Potency result in [9], in assay [15], in [10], in assay [17], in assay [11] and in assay [12] was “inactive” throughout. Moreover, the Potency result in assay [13] and in [14] was “inactive” in each case. Besides, the result in assay [5] and in [8] was inactive.

Take `CCCCCOC(=O)COc1cc(N2C(=O)C3=C(CCCC3)C2=O)c(F)cc1Cl`: the Potency result in assay [1], in [2], in [3], in [4], in [6] and in [7] was “inactive” in each case. Also, the Potency entry in [9], in assay [16], in assay [10], in [12], in assay [13] and in assay [14] was “inactive” each time. The call in assay [5] and in assay [8] was inactive.

Consider `C[C@H](CCC(=O)O)[C@H]1CC[C@H]2[C@@H]3[C@H](O)C[C@@H]4C[C@H](O)CC[C@]4(C)[C@H]3CC[C@]12C`, for which the Potency result in assay [1], in assay [2], in assay [3], in [18], in [4] and in assay [6] was “inactive” throughout. Also, the Potency entry in [9], in [15], in assay [10], in [11], in assay [12] and in assay [13] was “inactive” in each case. For the same compound, the Potency entry in assay [14] was “inactive”. In [5], the call was inactive.

Turning to `Nc1nc(N)c2nc(CNc3ccc(C(=O)N[C@@H](CCC(=O)O)C(=O)O)cc3)cnc2n1`, the Potency entry in assay [1], in assay [2], in [3], in assay [18], in assay [7] and in assay [9] was “inactive” each time. The Potency result in assay [16], in assay [10], in assay [17], in assay [11], in assay [13] and in [14] was “inactive” each time. Further, the outcome in assay [5] and in assay [8] was inactive.

Turning to `CCCCCCCCCCCCCCCBr`, the Potency entry in [1], in assay [2], in assay [3], in [4], in [6] and in assay [7] was “inactive” throughout. For the same compound, the Potency result in assay [9], in [10], in assay [17], in [11], in assay [12] and in [13] was “inactive” each time. In addition, in assay [14], the Potency result is “inactive”. The outcome in [5] and in assay [8] was inactive.

Regarding `Nc1cnn([C@@H]2O[C@H](CO)[C@@H](O)[C@H]2O)c(=O)n1`, the Potency entry in assay [1], in assay [2], in assay [3], in [4], in assay [6] and in [7] was “inactive” throughout. Further, the Potency entry in assay [9], in assay [10], in assay [17], in [12], in assay [13] and in assay [14] was “inactive” throughout. In addition, the result in [5] and in assay [8] was inactive. In addition, the Potency in [16] is 27.3 µM (active).
